Assay outcomes (PubChem BioAssay)
Shown are actives, neighbours in structure and some others; about 4.6% of the full set was active somewhere.
UCHL1 inh – blocks human UCHL1 ubiquitin-rhodamine cleavage; P09936; AID 1645859; 47,000 compounds, 0.2% hits; purified UCHL1, Ub-rhodamine cleavage fluorescence; inhibition, % at 20 µM
USP7 inh – blocks human USP7 ubiquitin-rhodamine cleavage; inhibition, % at 20 µM; 47,000 compounds, 0.3% hits; purified USP7, Ub-rhodamine cleavage fluorescence
USP10 inh – blocks human USP10 ubiquitin-rhodamine cleavage | purified USP10, Ub-rhodamine fluorescence, 60 min | inhibition, % at 20 µM | 47,000 compounds, 1.1% hits
Target sequence (Q14694 whole entry, looked up): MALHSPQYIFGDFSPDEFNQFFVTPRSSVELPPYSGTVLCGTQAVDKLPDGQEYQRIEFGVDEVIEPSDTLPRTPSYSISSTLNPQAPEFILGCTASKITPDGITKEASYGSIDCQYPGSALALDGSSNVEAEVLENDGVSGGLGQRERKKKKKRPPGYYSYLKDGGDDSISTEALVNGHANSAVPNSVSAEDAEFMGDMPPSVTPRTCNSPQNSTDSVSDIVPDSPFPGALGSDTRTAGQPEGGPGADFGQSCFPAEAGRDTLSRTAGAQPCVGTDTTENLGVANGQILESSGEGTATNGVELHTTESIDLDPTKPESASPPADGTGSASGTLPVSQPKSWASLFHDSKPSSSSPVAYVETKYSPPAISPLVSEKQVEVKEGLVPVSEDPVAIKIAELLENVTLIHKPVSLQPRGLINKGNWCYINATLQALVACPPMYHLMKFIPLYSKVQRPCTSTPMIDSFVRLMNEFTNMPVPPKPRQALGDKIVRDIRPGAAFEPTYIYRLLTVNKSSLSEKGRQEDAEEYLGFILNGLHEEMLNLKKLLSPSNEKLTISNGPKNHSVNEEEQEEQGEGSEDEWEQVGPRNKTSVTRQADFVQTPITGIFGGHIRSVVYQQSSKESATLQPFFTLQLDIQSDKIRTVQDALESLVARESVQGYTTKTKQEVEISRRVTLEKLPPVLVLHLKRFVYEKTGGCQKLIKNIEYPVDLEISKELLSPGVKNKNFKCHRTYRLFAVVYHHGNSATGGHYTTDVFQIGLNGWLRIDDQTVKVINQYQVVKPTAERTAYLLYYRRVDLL
USP8 inh – inhibitors of human USP8 deubiquitinase | purified USP8, Ub-rhodamine cleavage fluorescence, 30 min | AID 1645853 | inhibition, % at 20 µM | P40818 | 47,000 compounds, 4.2% hits
An asterisk follows results filed as active. Cut-off read from the data, not from the text of the source: active = inhibition above about 30%; inactive = the rest.

SMILES | UCHL1 inh | USP7 inh | USP10 inh | USP8 inh
Cc1ccc(S(=O)(=O)c2cnc3ccc(F)cc3c2N2CCCCCC2)cc1 | 5 | 4 | 4 | 33*
O=C(CCc1nnc2n(Cc3ccccc3Cl)c(=O)c3ccccc3n12)N1CCN(C(=O)c2ccco2)CC1 | 0 | -14 | -2 | 14
Cc1cc(OCC(=O)Nc2ccc3c(c2)NC(=O)CO3)ccc1Cl | 3 | 23 | 45* | 53*
CC(=O)N1CCc2nc(-c3cccnc3)nc(N3CCCCC3)c2C1 | -2 | -15 | -2 | 0
O=C(NCCc1nc2ccccc2n1CCOc1ccccc1Cl)C1CCCCC1 | 2 | 22 | 38* | 83*
Cc1nn2c(CNC(=O)c3ccc(F)cc3Cl)c(C)nc2s1 | 0 | -2 | -4 | -33
O=C(Nc1ccccc1F)C1Cc2ccccc2N1C(=O)c1ccccc1 (configuration not stated) | -4 | -4 | -6 | -6
N#Cc1c(-c2cccnc2)c2c([nH]c1=O)-c1ccccc1CC2 | -8 | -6 | -7 | -23
COc1ccc(-c2cc(-c3nnc(COC(=O)c4cccc([N+](=O)[O-])c4C)o3)c3ccccc3n2)cc1OC | -2 | -3 | -8 | 68*
Nc1c2c(nc3cc(Cl)ccc13)CCCC2=O | -3 | -4 | -2 | 45*
COc1ccc(CCNC(=O)c2ccc3c(c2)SC2=NS(=O)(=O)CCN23)cc1 | -2 | 3 | 8 | 35*
COc1ccc(-c2cc(-c3nnc(COC(=O)CNS(=O)(=O)c4ccccc4)o3)c3ccccc3n2)cc1OC | -16 | -11 | -10 | -8
Cc1cc(Cl)ccc1OCC(=O)Nc1ncnc2sc3c(c12)CCCC3 | -4 | -9 | -1 | -9
COc1ccc(-c2csc3ncnc(NCCCN4CCOCC4)c23)cc1 | 0 | 0 | -2 | -10
Cc1ccc(C2c3c(-c4ccccc4O)n[nH]c3C(=O)N2Cc2ccco2)cc1 (configuration not stated) | 11 | 16 | 29 | 58*
O=C(Cc1ccc(-n2c(=O)c3ccccc3n(Cc3cccc([N+](=O)[O-])c3)c2=O)cc1)NC1CCCC1 | 8 | 18 | 36* | 26
COc1cc(NC(=O)CSc2ncnc3scc(-c4ccccc4)c23)c(C(=O)O)cc1OC | 2 | 5 | 30* | -47
O=C(NCCc1ccccc1)c1cn2cc(Cl)ccc2n1 | -2 | 0 | 1 | 0
COc1ccccc1C(=O)N1CCC(S(=O)(=O)c2ccc(-c3ccco3)cc2)CC1 | 4 | 1 | 1 | 53*
COc1ccc(C(=O)Nc2ccccc2C(=O)NC(Cc2ccc(O)cc2)C(=O)NNC(=O)Cc2ccc(OC)c(OC)c2)cc1 (configuration not stated) | 3 | 5 | 67* | 8
Cc1ccc2c(C(=O)CN3CCN(Cc4ccccc4)CC3)c(C)[nH]c2c1 | -6 | -12 | -7 | -3
Cc1nc(NCc2ccco2)nc2c1COCC21CCN(C(=O)C(C)C)C1 (configuration not stated) | -4 | -5 | -5 | 0
Cn1cc(C(=O)NCc2ccc3c(c2)OCO3)c(S(=O)(=O)N2CCCCCC2)n1 | 5 | -9 | -1 | -232
Cc1cnc(N2CCC3(CC2)CC(Oc2cccnc2)C3)nc1 | 0 | -4 | 0 | -177
Cc1ccc(S(=O)(=O)N2CCC(N3CCOCC3)CC2)cc1Cl | -2 | -2 | -2 | 1
SMILES | UCHL1 inh | USP7 inh | USP10 inh | USP8 inh
CCC(C(=O)C(C)C(O)C(C)CCc1ccc(C)c(O)c1C(=O)O)C1OC(CC)(C2CCC(O)(CC)C(C)O2)CC1C (configuration not stated) | 5 | 28 | 61* | 20
O=C(NCCN1CCOCC1)c1ccc2ccc(N3CCOCC3)n2c1 | -2 | -4 | -5 | 2
O=C(CS(=O)(=O)c1cn(CC(=O)N2CCOCC2)c2ccccc12)Nc1ccccc1 | -1 | 5 | 0 | 9
Cc1c(OCC(=O)NCc2ccccc2Cl)ccc2c3c(c(=O)oc12)CCC3 | 2 | 12 | 23 | 52*
Cc1cccc(C(=O)N2CCc3cc(-c4nc(NC(=O)CN5CCc6ccccc6C5)sc4C)ccc32)c1 | 1 | -32 | 3 | 79*
O=C(Nc1ccc(Br)cc1)C1C2C=CC3(O2)C1C(=O)N(C1CCCCC1)C3C(=O)NC1CCCCC1 (configuration not stated) | 3 | -58 | 1 | 8
COc1ccc(CCN2Cc3cc4ccccc4nc3OC2=O)cc1 | 0 | 2 | 2 | 5
Cc1cccc(C(=O)N2CCc3cc(-c4nc(NC(=O)C5(c6ccc(Cl)cc6)CCC5)sc4C)ccc32)c1 | -1 | 15 | 21 | 33*
COc1ccc(Cn2nccc2NC(=O)C2COc3ccccc3O2)cc1 (configuration not stated) | -3 | -4 | -2 | -4
Cc1cc(C(=O)COC(=O)c2cc(=O)[nH]c3ccccc23)c(C)n1CC1COc2ccccc2O1 (configuration not stated) | -8 | -4 | -6 | -7
O=C(COc1cccc2ccc(N3CCC(Cc4ccccc4)CC3)nc12)Nc1cccc(Cl)c1 | -1 | 1 | -6 | 84*
O=c1c(NCc2ccc(F)cc2)nccn1-c1ccc2c(c1)OCCO2 | 2 | 0 | 0 | -9
COc1cccc(Cn2cnc3c(NS(=O)(=O)c4ccc(Cl)cc4)c(C)c(C)cc32)c1 | -4 | 16 | 18 | 49*
Cc1c(C#N)c2ccccc2n1CC(=O)NC1CCCCCC1 | 0 | 5 | 0 | -19
CC1Cc2ccccc2N1C(=O)COC(=O)c1ccc2ccccc2n1 (configuration not stated) | 0 | -5 | 0 | -4
c1cc2c(cc1-c1cc(C3CCCCCN3)no1)OCO2 (configuration not stated) | 1 | 3 | -1 | -1
NS(=O)(=O)c1ccc(NC(=O)C2Cc3ccccc3C(=O)O2)cc1 (configuration not stated) | 1 | 4 | 18 | 36*
Cc1cc(=O)[nH]c(SCC(=O)c2cc(C)n(CCC3=CCCCC3)c2C)c1C#N | 5 | 5 | 45* | 49*
Cc1ccc(NS(=O)(=O)c2cccc(C(=O)NC3CCN(Cc4ccccc4)CC3)c2)c(C)c1 | 7 | 2 | 0 | -1
CC1=C[C@H]2N(c3ccccc31)[C@H](C(=O)C(C)(C)C)[C@@H](C(=O)c1ccco1)[C@]21C(=O)Nc2ccccc21 | -99 | -82 | -7 | -84
O=C1c2c(O)cccc2C2(Oc3cccc4cccc(c34)O2)C2OC12 (configuration not stated) | 28 | -6 | 34* | 84*
COc1cc(=O)c(C(=O)Nc2ccc(C#N)cc2)nn1-c1cccc(F)c1 | 1 | -3 | 9 | 62*
O=C(Nc1ccc(NC(=O)c2ccccc2O)cc1)Nc1ccc(OCc2ccccc2)cc1 | 4 | 30 | 61* | 91*
N#Cc1ccc(-c2csc(N)n2)cc1 | -3 | 0 | 2 | 1
